PubChem BioAssay AID1159580 (chemical genetic matrix, 2015)
Values joined by “and” are separate entries in the source; they are usually repeats but may differ in a detail not shown here. Equal entries are not always repeated. The campaign covered roughly 5,500 compounds. About 2,000 (36%) were called active. Inconclusive results (about 18%) are left out. Cut-off read from the data, not from the text of the source: active = normalized growth mostly below about 0.91 (no sharp cut-off); inconclusive = no clear call, values can overlap the other calls; inactive = mostly above about 0.92. This is one part of the list.

Assay: chemical genetic growth profiling, strain panel (AID 1159580);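 note: tested at 20 µM; growth read once vehicle control cultures reached saturation at 30 °C; 1 = growth at the plate median or of vehicle wells; lower values mean less growth of the strain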
Settings: S. cerevisiae deletion strains, growth OD

Measured: normalized growth

CC1=CC(=O)CC(C)(C)C1(O)/C=C/C(C)=C\C(=O)O (stereo not given)
inactive: locus YAL013W, strain DEP1, hits give low values 0.986 | locus YAL021C, strain ccr4, hits give low values 0.996 | locus YAL026C, strain drs2, hits give low values 1.03 | locus YAL030W, strain snc1, hits give low values 1.02 | locus YBL061C, strain skt5, hits give low values 1.02 | locus YBR009C, strain hhf1, hits give low values 1.01 | locus YBR021W, strain FUR4, hits give low values 1.02 | locus YBR023C, strain chs3, hits give low values 1.03 | locus YBR171W, strain sec66, hits give low values 1.02 | locus YBR229C, strain ROT2, hits give low values 0.948 | locus YBR231C, strain swc5, hits give low values 1.03 | locus YBR279W, strain paf1, hits give low values 1.01 | locus YCL011C, strain gbp2, hits give low values 1.02 | locus YCL016C, strain dcc1, hits give low values 1.01 | locus YCL029C, strain bik1, hits give low values 0.973 | locus YCL069W, strain vba3, hits give low values 1.01 | locus YCR088W, strain abp1, hits give low values 1.03 | locus YDL005C, strain med2, hits give low values 1.03 | locus YDL035C, strain GPR1, hits give low values 0.981 | locus YDL040C, strain nat1, hits give low values 1.02 | locus YDL074C, strain BRE1, hits give low values 0.985 | locus YDL101C, strain DUN1, hits give low values 0.987 | locus YDL134C, strain PPH21, hits give low values 0.984 | locus YDL185W, strain tfp1, hits give low values 0.953 | locus YDL192W, strain arf1, hits give low values 0.983 | locus YDR001C, strain nth1, hits give low values 1.03 | locus YDR069C, strain doa4, hits give low values 1.04 | locus YDR101C, strain arx1, hits give low values 1.01 | locus YDR137W, strain rgp1, hits give low values 1.01 | locus YDR150W, strain NUM1, hits give low values 0.979 | locus YDR159W, strain sac3, hits give low values 1.03 | locus YDR162C, strain NBP2, hits give low values 0.979 | locus YDR195W, strain ref2 1.03 | locus YDR297W, strain sur2, hits give low values 1.03 | locus YDR318W, strain mcm21, hits give low values 0.979 | locus YDR334W, strain swr1, hits give low values 1.02 | locus YDR335W, strain msn5, hits give low values 1.03 | locus YDR388W, hits give low values 0.985 | locus YDR392W, strain spt3, hits give low values 1.01 | locus YDR502C, strain sam2, hits give low values 0.993 | locus YEL003W, strain gim4, hits give low values 1.02 | locus YEL037C, strain rad23, hits give low values 1.02 | locus YEL061C, strain CIN8 (second series), hits give low values 1.03 | locus YEL061C, strain CIN8, hits give low values 0.986 | locus YER015W, strain faa2, hits give low values 1.02 | locus YER016W, strain bim1, hits give low values 1.01 | locus YER110C, hits give low values 0.96 | locus YER111C, strain swi4, hits give low values 1.02 | locus YER155C, strain BEM2 (second series), hits give low values 1.05 | locus YER155C, strain BEM2, hits give low values 0.995 | locus YER167W, strain BCK2, hits give low values 0.988 | locus YFR010W, strain ubp6, hits give low values 1.04 | locus YGL078C, strain dbp3, hits give low values 0.987 | locus YGL086W, strain mad1, hits give low values 1 | locus YGL167C, strain pmr1, hits give low values 1.01 | locus YGL173C, strain kem1, hits give low values 1.01 | locus YGL227W, strain vid30, hits give low values 1.03 | locus YGL240W, strain doc1, hits give low values 1.03 | locus YGL248W, strain PDE1, hits give low values 0.977 | locus YGL253W, strain hxk2, hits give low values 1.03 | locus YGR078C, strain PAC10, hits give low values 0.983 | locus YGR135W, strain pre9, hits give low values 0.976 | locus YGR252W, strain gcn5, hits give low values 0.976 | locus YHR013C, strain ard1, hits give low values 1.03 | locus YHR027C, strain rpn1, hits give low values 1.02 | locus YHR030C, strain SLT2, hits give low values 0.988 and 1.01 | locus YHR079C, strain IRE1 (second series), hits give low values 0.974 | locus YHR079C, strain IRE1, hits give low values 0.974 | locus YHR094C, strain hxt1, hits give low values 0.966 | locus YHR129C, strain ARP1, hits give low values 0.989 | locus YHR142W, strain chs7, hits give low values 1.02 | locus YHR200W, strain rpn10, hits give low values 0.984 | locus YIL066C, strain RNR3, hits give low values 0.976 | locus YIL073C, strain SPO22, hits give low values 0.896 | locus YIL125W, strain kgd1, hits give low values 0.982 | locus YIR030C, strain dcg1, hits give low values 0.983 | locus YJL092W, strain hpr5, hits give low values 1.02 | locus YJL095W, strain BCK1 (second series), hits give low values 1.02 | locus YJL095W, strain BCK1, hits give low values 0.989 and 1.04 | locus YJL115W, strain asf1, hits give low values 1.03 | locus YJL129C, strain trk1, hits give low values 1.08 | locus YJL134W, strain LCB3, hits give low values 0.973 | locus YJL154C, strain vps35, hits give low values 1.02 | locus YJL164C, strain tpk1, hits give low values 1.01 | locus YJL166W, strain qcr8, hits give low values 1.04 | locus YJL168C, strain set2, hits give low values 0.982 | locus YJL187C, strain SWE1 (second series), hits give low values 0.972 | locus YJR043C, strain POL32, hits give low values 0.978 | locus YJR066W, strain TOR1, hits give low values 0.929 | locus YJR075W, strain HOC1, hits give low values 0.985 | locus YKL009W, strain mrt4, hits give low values 0.966 | locus YKL068W, hits give low values 0.973 | locus YKL085W, strain MDH1 (second series), hits give low values 0.983 | locus YKL085W, strain MDH1, hits give low values 0.983 | locus YKL160W, strain elf1, hits give low values 1.03 | locus YKR001C, strain vps1, hits give low values 0.975 | locus YKR026C, strain gcn3, hits give low values 1.03 | locus YKR091W, strain srl3, hits give low values 1.02 | locus YLL001W, strain dnm1, hits give low values 1.03 | locus YLL026W, hits give low values 1.02 | locus YLL041C, strain sdh2, hits give low values 1.02 | locus YLR027C, strain aat2, hits give low values 1.03 | locus YLR039C, strain RIC1, hits give low values 0.959 | locus YLR058C, strain SHM2, hits give low values 0.973 | locus YLR102C, strain apc9, hits give low values 0.974 | locus YLR113W, strain HOG1, hits give low values 1.07 | locus YLR221C, strain rsa3, hits give low values 1.01 | locus YLR258W, strain gsy2, hits give low values 1.02 | locus YLR262C, strain YPT6 (second series), hits give low values 1.04 | locus YLR262C, strain YPT6, hits give low values 0.941 | locus YLR268W, strain sec22, hits give low values 0.993 | locus YLR320W, strain mms22, hits give low values 1.02 | locus YLR330W, strain CHS5, hits give low values 0.992 | locus YLR342W, strain FKS1 (second series), hits give low values 0.984 | locus YLR342W, strain FKS1, hits give low values 1.03 | locus YLR357W, strain rsc2, hits give low values 1.02 | locus YLR370C, strain arc18, hits give low values 1.03 | locus YLR371W, strain rom2, hits give low values 0.952 | locus YLR384C, strain iki3, hits give low values 1.02 | locus YLR418C, strain cdc73, hits give low values 0.93 | locus YML016C, strain PPZ1, hits give low values 0.994 | locus YML032C, strain rad52, hits give low values 0.97 | locus YML120C, strain ndi1, hits give low values 1.02 | locus YML124C, strain tub3, hits give low values 0.976 | locus YMR058W, strain fet3, hits give low values 1.02 | locus YMR078C, strain ctf18, hits give low values 0.963 | locus YMR125W, strain sto1, hits give low values 1.06 | locus YMR129W, hits give low values 1.03 | locus YMR205C, strain PFK2, hits give low values 1.02 | locus YMR223W, strain ubp8, hits give low values 0.941 | locus YMR231W, strain pep5, hits give low values 1.01 | locus YMR307W, strain GAS1, hits give low values 1 | locus YNL067W, strain RPL9B, hits give low values 0.985 | locus YNL071W, strain lat1, hits give low values 1.03 | locus YNL153C, strain GIM3, hits give low values 0.987 | locus YNL183C, strain NPR1, hits give low values 0.99 | locus YNL209W, strain ssb2, hits give low values 1.02 | locus YNL233W, strain BNI4, hits give low values 0.997 | locus YNL248C, strain rpa49, hits give low values 1.02 | locus YNL250W, strain rad50, hits give low values 0.964 | locus YNL271C, strain bni1, hits give low values 0.978 | locus YNL298W, strain CLA4, hits give low values 0.983 | locus YNL307C, strain MCK1, hits give low values 0.973 | locus YNL322C, strain KRE1 (second series), hits give low values 1.02 | locus YNL322C, strain KRE1, hits give low values 0.987 | locus YNR049C, strain mso1, hits give low values 1.02 | locus YNR052C, strain pop2, hits give low values 0.989 | locus YOL012C, strain htz1 0.831 | locus YOL147C, strain pex11, hits give low values 0.971 | locus YOR001W, strain rrp6, hits give low values 1.01 | locus YOR061W, strain CKA2, hits give low values 0.951 | locus YOR069W, strain VPS5, hits give low values 0.992 | locus YOR070C, strain gyp1, hits give low values 1.01 | locus YOR080W, strain dia2, hits give low values 1.02 | locus YOR083W, strain WHI5, hits give low values 1.02 | locus YOR106W, strain vam3, hits give low values 1.04 | locus YOR136W, strain idh2, hits give low values 0.977 | locus YOR144C, strain elg1, hits give low values 0.97 | locus YOR184W, strain ser1, hits give low values 0.98 | locus YOR231W, strain MKK1, hits give low values 0.998 | locus YOR265W, strain rbl2, hits give low values 1.03 | locus YOR270C, strain vph1, hits give low values 1.08 | locus YOR290C, strain snf2, hits give low values 1.02 | locus YOR316C, strain cot1, hits give low values 0.971 | locus YPL051W, strain arl3, hits give low values 1.03 | locus YPL055C, strain LGE1, hits give low values 0.979 | locus YPL078C, strain atp4, hits give low values 1.03 | locus YPL106C, strain sse1, hits give low values 1.02 | locus YPL240C, strain hsp82, hits give low values 1.04 | locus YPL256C, strain CLN2, hits give low values 1.01 | locus YPR119W, strain clb2, hits give low values 0.968 | locus YPR141C, strain kar3, hits give low values 0.954 | locus YPR163C, strain tif3, hits give low values 0.967 | locus YPR167C, strain met16, hits give low values 0.958 | strain wtn01, hits give low values 1.03
